In PubChem BioAssay (NCI):
This is part of a sample that, as a whole, favours compounds with a hit. Of some 79,000 tested, about 15% had one in any assay. No stated cut-off is given here; in the data, active means growth inhibition above about 70%; inactive means the rest.

Key:
[1] = NCI Yeast Anticancer Drug Screen. Data for the rad52 strain (AID 147);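 further: 0% = growth of vehicle-treated control cultures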; conditions: S. cerevisiae rad52 mutant growth inhibition, active compounds read high
Summary of the method: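 Growth of repair-deficient yeast cells was compared between compound-treated and vehicle-treated cultures to give percent inhibition.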

[2] = NCI Yeast Anticancer Drug Screen. Data for the wt1 strain (AID 149);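 further: 0% = growth of vehicle-treated wt1 cultures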; conditions: S. cerevisiae wt1 strain (SPY 50644) growth inhibition, active compounds read high
Summary of the method: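 Readout: yeast growth inhibition, normalised to vehicle controls, in the wt1 strain exposed to test compounds.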

[3] = NCI Yeast Anticancer Drug Screen. Data for the rad50EPP+ strain (AID 151);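 further: 0% = growth of vehicle-treated control cultures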; conditions: S. cerevisiae rad50 mutant strain, active compounds read high
Summary of the method: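 Measured: growth inhibition of rad50EPP+ yeast. Reference: vehicle-treated controls. Screen uses strains with defined genetic alterations in DNA damage repair or cell cycle control.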

[4] = NCI Yeast Anticancer Drug Screen. Data for the mgt1 strain (AID 153); conditions: S. cerevisiae mgt1 mutant growth inhibition, active compounds read high
Summary of the method: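 Compounds were applied to mgt1 mutant yeast, and growth was then compared against vehicle-treated control cultures to give percent inhibition.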

[5] = NCI Yeast Anticancer Drug Screen. Data for the rad50 strain (AID 155);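 further: 0% = growth of vehicle-only cultures of the same strain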; conditions: S. cerevisiae rad50 strain growth inhibition, active compounds read high
Summary of the method: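 Compounds were tested on a yeast strain with an engineered DNA damage repair alteration; the reported value is growth inhibition normalised to vehicle treatment.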

[6] = NCI Yeast Anticancer Drug Screen. Data for the mec2-1 strain (AID 157); conditions: S. cerevisiae mec2-1 strain, active compounds read high
Summary of the method: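 Compounds were applied to mec2-1 yeast cells. Their growth was then compared with that of vehicle-treated cultures to give growth inhibition.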

[7] = NCI Yeast Anticancer Drug Screen. Data for the rad14 strain (AID 159);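 further: 0% = growth of vehicle-treated control cultures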; conditions: S. cerevisiae rad14 strain growth inhibition, active compounds read high
Summary of the method: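 Compound-treated yeast with a defined DNA-repair lesion; growth inhibition normalised to vehicle-treated cultures.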

[8] = NCI Yeast Anticancer Drug Screen. Data for the sgs1 mgt1 strain (AID 161);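 further: 0% = growth of cultures given vehicle only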; conditions: S. cerevisiae sgs1 mgt1 strain, active compounds read high
Summary of the method: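 This yeast growth screen uses a strain with defined DNA-repair lesions; compound-treated growth is compared with vehicle-treated growth.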

[9] = NCI Yeast Anticancer Drug Screen. Data for the CLN2oe strain (AID 163);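 further: 0% = growth of vehicle-only control cultures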; conditions: S. cerevisiae CLN2oe strain, active compounds read high
Summary of the method: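 Cells of an engineered yeast line with disturbed cell-cycle regulation are treated with compound. Inhibition of growth is then calculated relative to the vehicle-treated reference.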

[10] = NCI Yeast Anticancer Drug Screen. Data for the cln2 rad14 strain (AID 165);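 further: 0% = growth equal to vehicle treated cultures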; conditions: S. cerevisiae cln2 rad14 strain, active compounds read high
Summary of the method: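 Strain: cln2 rad14 yeast, altered in cell cycle control and DNA damage repair. Read-out: growth inhibition vs vehicle.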

[11] = NCI Yeast Anticancer Drug Screen. Data for the bub3 strain (AID 167); conditions: S. cerevisiae bub3 mutant strain, active compounds read high
Summary of the method: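 Growth of a checkpoint-deficient yeast mutant is measured after compound exposure. Values represent inhibition relative to vehicle.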

[12] = NCI Yeast Anticancer Drug Screen. Data for the wt2 strain (AID 169);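 further: 0% = growth of vehicle-treated yeast cultures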; conditions: S. cerevisiae wt2 strain growth inhibition, active compounds read high
Summary of the method: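 Growth of compound-treated yeast is measured and expressed as inhibition relative to vehicle-only controls.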

[13] = NCI Yeast Anticancer Drug Screen. Data for the mlh1 strain (AID 171);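 further: 0% = growth of vehicle-treated control cultures of the same strain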; conditions: S. cerevisiae mlh1 strain growth inhibition, active compounds read high
Summary of the method: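 Test agents were incubated with yeast bearing a defined DNA damage repair or cell cycle control alteration; values are growth inhibition normalised to vehicle-treated cultures.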

[14] = NCI Yeast Anticancer Drug Screen. Data for the sgs1 strain (AID 173);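 further: 0% = growth of vehicle-only control cultures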; conditions: S. cerevisiae sgs1 mutant, active compounds read high
Summary of the method: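 Strain with an altered DNA repair or cell cycle pathway exposed to compound. Growth then measured. Value = inhibition versus vehicle control.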

[15] = NCI Yeast Anticancer Drug Screen. Data for the mlh1 rad18 strain (AID 175); conditions: S. cerevisiae mlh1 rad18 strain growth inhibition, active compounds read high
Summary of the method: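 A repair-deficient yeast strain is exposed to test compound, and growth is scored relative to vehicle-treated controls.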

[16] = NCI Yeast Anticancer Drug Screen. Data for the rad18 strain (AID 177); conditions: S. cerevisiae rad18 mutant growth inhibition, active compounds read high
Summary of the method: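 DNA-repair-defective yeast; compound treatment; growth inhibition scored against vehicle.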

[17] = at 5.0 µM (retest, dose inferred, filed as 0.5)
[18] = at 50.0 µM (retest, dose inferred, filed as 5.0)

Measured: growth inhibition

COc1cc(C2SCC(=O)N2c2nnc(C(F)(F)F)s2)cc(OC)c1OC (stereo not drawn)
inactive: [1]; at 1.2 µM -1% | [1]; at 3.7 µM -3% | [1]; at 11.0 µM -2% | [1]; at 33.0 µM -3% | [1]; at 100.0 µM -5% | [2]; at 1.2 µM -84% | [2]; at 3.7 µM -3% | [2]; at 11.0 µM -3% | [2]; at 33.0 µM -1% | [2]; at 100.0 µM -3% | [3]; at 1.2 µM -4% | [3]; at 3.7 µM -2% | [3]; at 11.0 µM 3% | [3]; at 33.0 µM -2% | [3]; at 100.0 µM 0% | [4]; at 1.2 µM -1% | [4]; at 3.7 µM -2% | [4]; at 11.0 µM -5% | [4]; at 33.0 µM -1% | [4]; at 100.0 µM -4% | [5]; at 1.2 µM -1% | [5]; at 3.7 µM -2% | [5]; [17] -5% | [5]; at 11.0 µM -2% | [5]; at 33.0 µM 0% | [5]; [18] -18% | [5]; at 50.0 µM 18.1% | [5]; at 100.0 µM -5% | [6]; at 1.2 µM -4% | [6]; at 3.7 µM 2% | [6]; [17] 0% | [6]; at 11.0 µM 4% | [6]; at 33.0 µM 1% | [6]; [18] -4% | [6]; at 50.0 µM 20.9% | [6]; at 100.0 µM -1% | [7]; at 1.2 µM -2% | [7]; at 3.7 µM -2% | [7]; at 11.0 µM -1% | [7]; at 33.0 µM -2% | [7]; at 100.0 µM -4% | [8]; [17] -4% | [8]; [18] 2% | [8]; at 50.0 µM 0.1% | [9]; at 1.2 µM -7% | [9]; at 3.7 µM 1% | [9]; at 11.0 µM -2% | [9]; at 33.0 µM 0% | [9]; at 100.0 µM -8% | [10]; [17] -7% | [10]; [18] -10% | [10]; at 50.0 µM -12.5% | [11]; at 1.2 µM 6% | [11]; at 3.7 µM 12% | [11]; [17] 31% | [11]; at 11.0 µM 28% | [11]; at 33.0 µM 41% | [11]; [18] 50% | [11]; at 50.0 µM 43.1% | [11]; at 100.0 µM 48% | [12]; at 1.2 µM -2% | [12]; at 3.7 µM -4% | [12]; at 11.0 µM -2% | [12]; at 33.0 µM -4% | [12]; at 100.0 µM -4% | [13]; at 1.2 µM -3% | [13]; at 3.7 µM -2% | [13]; at 11.0 µM 0% | [13]; at 33.0 µM -1% | [13]; at 100.0 µM -2% | [14]; at 1.2 µM -3% | [14]; at 3.7 µM -2% | [14]; at 11.0 µM -3% | [14]; at 33.0 µM -1% | [14]; at 100.0 µM -1% | [15]; [17] -4% | [15]; [18] -9% | [15]; at 50.0 µM 0.35% | [16]; at 1.2 µM -2% | [16]; at 3.7 µM -2% | [16]; at 11.0 µM -1% | [16]; at 33.0 µM -2% | [16]; at 100.0 µM -2%
